Experimental data: PubChem BioAssay AID360 (National Center for Advancing Translational Sciences (NCATS), 2006)
Hit rate of the full screen: of about 48,000 compounds, about 550 (1.1%) were called active. Not shown: some 4% with an inconclusive outcome. The sample as a whole holds a higher share of actives than the screen did. A number with no mark means an inactive call. Cut-off read from the data, not from the text of the source: active = potency below about 15 µM; inconclusive = mostly about 16 µM to 33 µM; inactive = weaker than that.

molecular target: Lysosomal acid glucosylceramidase (Homo sapiens) (UniProt P04062); assay: Glucocerebrosidase; conditions: purified enzyme, resorufin glucoside fluorescence (screen aimed at inhibitors), 20 min;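 note: the screen sought inhibitors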
Method in brief: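 Compounds titrated against 0.2 nM normal enzyme, 30 uM resorufin beta-D-glucopyranoside substrate, citrate/phosphate buffer with taurocholate and tween-20, pH 5.9. Reaction ran 20 min at room temperature; fluorescence (Ex 548/Em 600) gave AC50.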
Potency is the fitted concentration of half-maximal effect.

Chain of Lysosomal acid glucosylceramidase (Homo sapiens) (P04062 whole entry, looked up): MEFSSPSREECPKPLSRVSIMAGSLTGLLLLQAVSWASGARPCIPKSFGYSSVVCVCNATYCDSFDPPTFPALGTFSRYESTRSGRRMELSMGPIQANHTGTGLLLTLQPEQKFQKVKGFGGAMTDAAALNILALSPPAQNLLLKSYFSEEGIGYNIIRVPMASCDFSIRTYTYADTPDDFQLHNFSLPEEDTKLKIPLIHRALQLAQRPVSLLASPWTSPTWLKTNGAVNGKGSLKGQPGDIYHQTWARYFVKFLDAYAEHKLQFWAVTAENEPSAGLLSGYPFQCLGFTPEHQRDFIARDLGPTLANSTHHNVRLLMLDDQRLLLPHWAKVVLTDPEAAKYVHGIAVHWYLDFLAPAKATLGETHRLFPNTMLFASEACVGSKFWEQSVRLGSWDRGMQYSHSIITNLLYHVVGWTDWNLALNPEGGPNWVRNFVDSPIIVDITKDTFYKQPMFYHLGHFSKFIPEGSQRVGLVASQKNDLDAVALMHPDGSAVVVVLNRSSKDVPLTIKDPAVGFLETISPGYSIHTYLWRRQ

SMILES | Potency
CCCCC(=O)Nc1ccc2c(c1)OCCO2 | > 76.9 µM
CCOc1ccc(NC(=O)N2CC=C(n3c(=O)[nH]c4ccccc43)CC2)cc1 | > 76.9 µM
CCOc1cc(C2C(C(=O)OC)=CN(C3CCCC3)C=C2C(=O)OC)cc(Br)c1O | 6.06 µM (active)
CCOC(=O)c1c(C)[nH]c(C(=O)NCc2ccccc2OC)c1C | > 76.9 µM
Cc1ccc(S(=O)(=O)N2CCOCC2)cc1C(=O)NCc1ccc(F)cc1 | > 76.9 µM
COc1ccc(C2C(C(=O)Nc3ccccc3OC)=C(C)Nc3nnnn32)c(OC)c1 (centres undefined) | > 76.9 µM
Cc1ccc(C(C(=O)NCc2ccco2)N(CC2CCCO2)C(=O)Cn2nnc3ccccc32)cc1 (centres undefined) | > 76.9 µM
O=c1cc(Cn2nnc(-c3ccc(Cl)cc3)n2)nc2sccn12 | > 76.9 µM
CCn1c2c(c3ccc(OC)cc31)CCCC2=O | > 76.9 µM
COc1ccc(S(=O)(=O)N2CCCC2)c(C)c1C | > 76.9 µM
Cc1noc(C)c1COC(=O)Cn1c(C)nc2ccccc21 | > 76.9 µM
CC(C)(C)NC(=O)Cn1nnc(-c2ccccc2Cl)n1 | 15.2 µM (active)
CCNc1nc(N)nc(Oc2ccc(OCC)nn2)n1 | > 76.9 µM
COc1ccc(-c2nc(-c3ccccc3)no2)c(OC)c1 | > 76.9 µM
Cc1cc(C)cc(N(C(C)C(=O)Nc2c(C)n(C)n(-c3ccccc3)c2=O)S(C)(=O)=O)c1 (centres undefined) | > 76.9 µM
Cc1ccc(-c2noc(CCC(N)=O)n2)cc1 | > 76.9 µM
Cc1ccc(NC(=O)NCC(c2cccnc2)N2CCOCC2)cc1 (centres undefined) | > 76.9 µM
COc1ccc(C2N=C(N)N=C(N)N2c2ccccc2)cc1OC (centres undefined) | > 76.9 µM
CCc1ccccc1N(CC(=O)N1CCN(c2ccccc2F)CC1)S(C)(=O)=O | > 76.9 µM
O=C(O)CCC(=O)N(Cc1ccco1)c1nc(-c2ccccc2)cs1 | > 76.9 µM
O=C(C1CCC(C(=O)N2CCCC2)CC1)N1CCCC1 (centres undefined) | > 76.9 µM
CCCn1c(=O)c(-c2ccccc2)c(O)c2ccccc21 | > 76.9 µM
CC1(C)CC(=O)C=C(NCCCN2CCCC2=O)C1 | > 76.9 µM
CC(=O)N1CCN(c2ccc(NCc3ccc(C(C)C)cc3)cc2)CC1 | 7.71 µM (active)
O=C(Cn1c(=O)sc2ccccc21)Nc1ccc2c(c1)OCCO2 | > 76.9 µM
CCNC(=O)CN(c1ccc(C)cc1)S(=O)(=O)c1ccc(SC)cc1 | > 76.9 µM
COc1ccc(OC)c(NC(=O)CSc2nc3cccnc3n2C)c1 | > 76.9 µM

SMILES | Potency
CC(C)C(c1nnnn1C1CCCC1)N1CCN(c2ccccc2F)CC1 (centres undefined) | 45 µM
CC1(C)CC(CCC(=O)Nc2ccccc2Cl)C(=O)O1 (centres undefined) | > 76.9 µM
Cc1ccc(F)cc1NC(=O)c1ccc2c(c1)OCO2 | > 76.9 µM
O=S(=O)(NCc1ccccn1)c1ccc(Br)s1 | > 76.9 µM
Cc1cc(C)n(-c2nc(SCC(=O)N3CCCC3)c3c4c(sc3n2)CCCC4)n1 | > 76.9 µM
Fc1ccc(-c2nnc3sc(-c4ccc5c(c4)OCO5)nn23)cc1 | > 76.9 µM
O=C(COc1ccc(F)cc1)N(CC1=CCS(=O)(=O)C1)c1ccccc1 | > 76.9 µM
C=CCn1c(C(C)NC(=O)CC)nc2ccccc21 (centres undefined) | > 76.9 µM
CCOc1ccccc1C1C(C(=O)OC)=CN(C)C=C1C(=O)OC | > 76.9 µM
c1ccc(CCc2nc(-c3ccncc3)no2)cc1 | > 76.9 µM
CCCc1nnc(NC(=O)CN2C(=O)c3ccccc3S2(=O)=O)s1 | > 76.9 µM
Cn1c(CN2CCOCC2)nc2cc(NC(=O)c3ccc(Cl)cc3)ccc21 | 52.2 µM
CCN1C(=O)/C(=C\N2CCN(c3ccccc3)CC2)SC1=S | 70.4 µM
CC(C)(C)c1nc(NCC2CCCO2)c2nnn(Cc3ccccc3)c2n1 (centres undefined) | > 76.9 µM
COc1ccc(C(c2nnnn2Cc2cccs2)N2CCN(c3ccccc3)CC2)cc1OC (centres undefined) | > 76.9 µM
CCOC(=O)Cc1c(C)nc2c(C#N)c(C)nn2c1C | > 76.9 µM
Cc1occc1C(=O)Nc1cccc(Cn2cccn2)c1 | > 76.9 µM
Cc1ccc2c(NC(=O)C3CC3)cccc2n1 | > 76.9 µM
CCN1C(=O)/C(=C\N2CCN(c3cccc(Cl)c3)CC2)SC1=S | 7.83 µM (active)
CCOC(=O)CSc1nnc(CNc2nc(-c3ccccc3)cs2)n1C | > 76.9 µM
O=C(NCc1ccc(Cl)cc1)c1cc2c(nc3sccn32)s1 | 8.26 µM (active)
O=C(NCCCN1CCOCC1)c1cc(-c2ccc(Cl)cc2)on1 | > 76.9 µM
Cc1cc(=O)cc(C)[nH]1 | > 76.9 µM
O=c1ccc2cc(S(=O)(=O)N3CCN(c4ccccc4)CC3)ccc2o1 | > 76.9 µM
CCOC(=O)c1cnc(-n2nc(C)cc2C)nc1-n1nc(C)cc1C | > 76.9 µM
Cc1ccc2nc(S(=O)(=O)O)[nH]c2c1 | > 76.9 µM
COc1cccc(NC(=O)CN(C)S(=O)(=O)c2ccc(C)cc2)c1 | > 76.9 µM

SMILES | Potency
Cc1ccc(S(=O)(=O)N2CCN(C(=O)CCC(=O)NC3CCCc4ccccc43)CC2)cc1 (centres undefined) | > 76.9 µM
O=C(Nc1cnccn1)c1cccnc1 | > 76.9 µM
Cc1cc(N2CCCC2)n2nc(C)c(-c3ccccc3)c2n1 | 7.9 µM (active)
CN(Cc1ccccc1)Cc1ccccc1F | > 76.9 µM
Cn1c(=O)[nH]c(=O)c2c1nc(N1CCCCCC1)n2CC(=O)c1ccccc1 | > 76.9 µM
Cc1ccc(C(C(=O)NC2CCCC2)N(Cc2ccco2)C(=O)CCC(=O)Nc2ccccn2)cc1 (centres undefined) | > 76.9 µM
CC(C)N(C(=O)Cn1c(SCC(=O)N2CCN(c3ccccc3)CC2)nc2ccccc21)C(C)C | > 76.9 µM
COC(=O)c1ccc(C2C3=C(Nc4nnnn42)c2ccccc2OC3)cc1 (centres undefined) | 8.19 µM (active)
Cc1nc2c(-c3ccccc3)c(C)[nH]n2c(=O)c1Cl | 5.44 µM (active)
CCOC(=O)c1c(C)nc(-c2ccccc2)nc1NC(=O)C(C)C | > 76.9 µM
Cc1nc2nc(COc3ccccc3)[nH]n2c(=O)c1C | > 76.9 µM
O=C1NC(c2cc3c(cc2Cl)OCO3)Oc2ccccc21 (centres undefined) | > 76.9 µM
CC(Sc1nncn1C)C(=O)Nc1ccccc1-c1ccccc1 (centres undefined) | > 76.9 µM
O=C(Nc1ccccc1C(F)(F)F)c1cc(-c2ccc(O)cc2)on1 | 13.4 µM (active)
O=C(O)c1ccc(-n2cccc2)cc1O | > 76.9 µM
O=C(Nc1cccc(NC(=O)N2CCN(c3ccccc3)CC2)c1)N1CCN(c2ccccc2)CC1 | > 76.9 µM
CSc1cccc(NC(=O)C2CCCN2S(=O)(=O)c2ccc3c(c2)CCC(=O)N3)c1 (centres undefined) | 10.1 µM (active)
COc1ccc(-n2c(C)nc3c(cnn3-c3ccccc3)c2=O)cc1 | > 76.9 µM
O=S(=O)(c1cccc(-c2nnc(SC(F)F)n2-c2ccccc2)c1)N1CCCCC1 | > 76.9 µM
CCOC(=O)C1CCN(C(=O)Cn2cc(C#N)c3ccccc32)CC1 | > 76.9 µM
CCOc1ncccc1C(=O)OCc1cn2cc(Cl)ccc2n1 | > 76.9 µM
O=C(OCC(O)C(O)COC(=O)c1ccccc1)c1ccccc1 (centres undefined) | > 76.9 µM
Cc1cc(Cl)c(S(=O)(=O)NCCC(=O)O)cc1OCC(N)=O | > 76.9 µM
CC(=O)N1CCC(C(=O)Nc2nc(-c3ccccc3)ns2)CC1 | 7.19 µM (active)
c1ccc(-c2cc(-c3nnc4sc(-c5ccccn5)nn34)[nH]n2)cc1 | > 76.9 µM
